A549 tox: kills or reduces viability of A549 cells in Nrf2 counter-screen. A549 ARE-Fluc cells, CellTiter-Fluor viability, 18-24 h. Potency, µM (titrated, usually from 46 µM), for the others: at the highest dose activity change, negative = cytotoxicity, usual class: inhibitors. 390,000 tested, 0.16% active; also: % is scaled to controls: 0 for no effect and ±100 for the full control effect
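A549 ARE-Fluc cells in 5% FBS OPTI-MEM, 5000 cells/well, rested 2 h then exposed to compounds in concentration-response for 18-24 h at 37 °C. Viability by CellTiter-Fluor fluorescence (Ex 405/Em 525) after 30 min; luciferase luminescence (BugLite, 15 min, RT) read afterwards.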
HepG2 tox-1: kills HepG2 cells in TGF-b inhibitor counter-screen; 410,000 tested, 0.76% active; Potency, µM (series often up to 46.1 µM), for the others: at the top dose activity change, negative = cytotoxicity, most hits filed as cytotoxic; HepG2 CAGA-GFP viability, ATP luminescence, 18 h; AID 588856
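CellTiter-Glo luminescence gave cytotoxicity after 18 hours at 37 degrees C. The cells were HepG2 CAGA-GFP in 1% FBS DMEM, stimulated with 500 pg/mL TGF-beta after compound addition. %Activity was normalised to no-cell wells (complete cell-killing) and DMSO (no toxicity), and curves were fitted and classified.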
Nrf2 activator: Nrf2 pathway activation. 410,000 tested, 0.31% active. Potency, µM (doses to about 46.1 µM), without a hit: at the highest dose activation, hits mostly activators. AREc32 ARE-luciferase reporter (MCF7-derived line), luminescence, 24 h; also: % of control where 0% means no effect; nearly all actives have a fitted effect of over 65% in size
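For detection, Steady-Glo was added and plates sat 30 min at RT; before that, AREc32_Fluc cells grown overnight in OPTI-MEM/5% FBS had been treated with 23 nL compound for 24 hr at 37 deg C.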
Nrf2 inh: Nrf2 pathway inhibition | A549 ARE-Fluc reporter, luciferase luminescence, 18-24 h | Potency, µM (highest dose often 46 µM), for the others: at the highest dose activity change, negative = inhibition, most hits filed as inhibitors | 360,000 tested, 2.1% active | AID 504444; also: % is scaled to controls: 0 for no effect and ±100 for the full control effect; nearly all actives have a fitted effect of over 60% in size
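Nrf2 function is reported as luminescence of an ARE-controlled luciferase in A549 cells. Compounds were tested at several concentrations, and a CellTiter-Fluor read on the same wells flagged cytotoxicity.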
TGFb inhibitor: TGF-b pathway inhibition; HepG2 CAGA-GFP TGF-b/SMAD3 reporter, GFP fluorescence, 18 h; TGF-beta stimulated, 500 pg/mL final; Potency, µM (top dose mostly 46.1 µM), for the others: top-dose activity, negative = inhibition, actives largely listed as inhibitors; 410,000 tested, 1.2% active; also: % is scaled to controls: 0 for no effect and ±100 for the full control effect; nearly all actives have a fitted effect of over 65% in size
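Per well, imaged GFP fluorescence of HEPG2 CAGA-GFP cells gives the signal; cells get compound, then TGF-beta (500 pg/mL final), 18 h at 37 degrees C; %Activity versus -TGF-beta and +DMSO controls.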
TGFb CAGA inh: confirmation of TGF-b signaling inhibitors in HepG2 reporter cells. shares compounds with TGFb inhibitor. HepG2 CAGA-GFP TGF-b reporter, GFP fluorescence, 18 h; cells stimulated with TGF-beta, 500 pg/mL. Potency, µM (top dose mostly 46.1 µM), for the others: at the highest dose activity, negative = inhibition, usual class: inhibitors. 1,600 tested, 63% active; also: % is scaled to controls: 0 for no effect and ±100 for the full control effect; nearly all actives have a fitted effect of over 65% in size
HepG2 tox-2: toxic to HepG2 cells in TGF-b counterscreen | Potency, µM (series often up to 46.1 µM), without a hit: at the highest dose activity, negative = cytotoxicity, hits mostly inhibitors | AID 720535 | HepG2 CAGA-GFP viability, ATP luminescence, 18 h; cells stimulated with TGF-beta, 500 pg/mL | 1,600 tested, 27% active | shares compounds with TGFb inhibitor; also: % is scaled to controls: 0 for no effect and ±100 for the full control effect; nearly all actives have a fitted effect of over 70% in size
CCL64 TGFb inh: TGF-b inhibition, CCL64 orthogonal assay. shares compounds with TGFb inhibitor. CCL64 CAGA-GFP reporter, TGF-b stimulated, GFP fluorescence, 18 h. Potency, µM (titrated, usually from 46.1 µM), without a hit: top-dose activity, negative = inhibition, most hits filed as inhibitors. 1,600 tested, 41% active. AID 720536; also: nearly all actives have a fitted effect of over 65% in size
COP TGFb inh: blocks TGF-b signaling in HepG2 COP reporter | shares compounds with TGFb inhibitor | HepG2 COP-GFP TGF-b reporter, GFP fluorescence, 18 h; cells stimulated by added recombinant TGF-beta | Potency, µM (top dose mostly 46.1 µM), without a hit: at the top dose activity, negative = inhibition, hits mostly inhibitors | 1,600 tested, 3% active; also: nearly all actives have a fitted effect of over 70% in size
The depositor's hits bear a star; ? = inconclusive; . = no result shown; ! = not active in a repeat; [ ] = remark or other dose. Rows were chosen to be rich in hits. Some 3.6% of all compounds tested hit in one or more screens of this group. Calls follow the shape of the dose curve; as a rule, active = well fitted curve in the direction sought with a large enough effect; inconclusive = small, poorly fitted or top-dose-only effect, or another doubt; inactive = no such curve, though single readings can be large; an effect the other way counts as inactive or inconclusive. Potency is read from the fitted curve at half-maximal effect.

SMILES	A549 tox	HepG2 tox-1	Nrf2 activator	Nrf2 inh	TGFb inhibitor	TGFb CAGA inh	HepG2 tox-2	CCL64 TGFb inh	COP TGFb inh
COc1cc2c(NC3CCN(C)CC3)nc(N3CCCCC3)nc2cc1OCCOCCN(C)C	.	-39%	.	.	-100%	.	.	.	.
O=C(C[C@H]1C/C=C\CC[C@H](Cc2ccc(F)cc2)C(=O)O[C@@H](c2ccccc2)CNC1=O)N[C@@H](CO)Cc1ccccc1	?	-114%	-3%	-16%	7.1µM*	?	?	13µM*	25%
CC(=O)Nc1ccc(C2C(=O)c3ccccc3C2=O)cc1	-3%	-12%	3%	4%	7%	.	.	.	.
CC[C@H](C)C1OC(=O)[C@@H](C)[C@@H](CC)NC(=O)[C@H](C)N(C)C(=O)C(C)(C)C(=O)C(C)NC(=O)[C@H](Cc2ccc(OC)cc2)N(C)C(=O)[C@H](C(C)C)N(C)C(=O)CNC(=O)[C@H](CC(C)C)N(C)C(=O)CNC1=O (some centres undefined)	.	4%	-2%	.	0.5µM*	1µM*	?	1.3µM*	47%
COc1ccc(-c2[nH]ncc2-c2ccc(Cl)cc2)c(O)c1	-4%	-61%	8%	14%	10µM*	?	-20%	?	24%
CCc1cc2c(C)cc(C)cc2nc1SCC(=O)Nc1cc(C)on1	-6%	2%	0%	-21%	-2%	.	.	.	.
CCCCCCNC(=O)CCNS(=O)(=O)c1ccc(C)cc1	-1%	11%	-1%	19%	13%	.	.	.	.
COc1ccc2cc(CNCCOCCOCCNCc3ccc4cc(OC)ccc4c3)ccc2c1	-11%	4µM*	-3%	2%	3.2µM*	-108%	21µM*	4.6µM*	?
Cn1cc(/C=C2\SC(=O)NC2=S)c2ccccc21	?	-18%	10%	-20%	-13%	.	.	.	.
CN1CCN(c2cc(-c3cccc(C(=O)O)c3)nc3ccnn23)CC1	.	-5%	0%[9.22 µM]	.	1%	.	.	.	.
Cc1ccc(S(=O)(=O)Nc2ccc(C(=O)N3CCCC3)cc2)cc1	-1%	-13%	0%	0%	-7%	.	.	.	.
O=C(NCc1ccccc1)c1nncc(-c2ccccc2)n1	-6%	-7%	1%	-10%	2%	.	.	.	.
CC(C)=CCC/C(C)=C/CNC(=O)C[C@H]1C[C@H](C(=O)N2CCOCC2)[C@@]2(C)c3[nH]c4ccc(Cl)cc4c3CCN2C1=O	?	18µM*	-1%	?	10µM*	13µM*	?	13µM*	-20%
COc1ccc2[nH]c3c(c2c1)CCN1C(=O)C(CC(=O)NCC24CC5CC(CC(C5)C2)C4)C[C@H](C(=O)N2CCOCC2)[C@@]31CCC1CCCC1 (some centres undefined)	-20%	12%	-1%	21µM*	11µM*	4.6µM*	-22%	5.8µM*	19%
Cc1cccc(Cn2c(=O)n(CC3CCC(C(=O)N4CCC(C)CC4)CC3)c(=O)c3sccc32)c1 (centres undefined)	2%	3%	-1%	-27%	14%	.	.	.	.
COC(=O)C(C)n1cnc2c(nnn2-c2cccc(OC)c2)c1=O (centres undefined)	8%	-3%	0%	19%	0%	.	.	.	.
Cc1sc2ncnc(N3CCC(C(=O)Nc4nc(-c5cccs5)cs4)CC3)c2c1C	-5%	-1%	16%	29%	?	7.3µM*	?	?	27%
O=C(CCNc1ccc(Br)cc1)c1cccc([N+](=O)[O-])c1	2%	13%	?	2%	13µM*	18µM*	-15%	-6%	15%
COc1cc(O)cc(O)c1C(=O)/C=C/c1ccccc1	8%	-29%	24%	-13%	14µM*	21µM*	?	?	21%
CC(=O)Nc1ccc(N=Cc2c(O)c(C(=O)Nc3ccccc3)cc3ccccc23)cc1	-22%	-46%	7%	?	7.1µM*	-9%	12µM*	4.6µM*	55%
CCCn1c2ccccc2c2cnn(CC(=O)NCCN(CC)CC)c(=O)c21	7%	-41%	2%	1%	?	.	.	.	.
CCOc1ccc(S(=O)(=O)Nc2nc3ccccc3nc2Cl)cc1	0%	-32%	2%	?	?	.	.	.	.
O=[N+]([O-])c1c(Nc2ccc(O)cc2)cc(Cl)c2nonc12	?	5µM*	-4%	2%	2.8µM*	3.3µM*	3.7µM*	2.9µM*	4.6µM*
O=C(/C=C/c1ccccc1)COC(=O)c1ccccc1	5%	-19%	25%	-14%	-5%	.	.	.	.
CCN(CC)CCn1c(=N)n(CCOc2ccccc2)c2ccccc21	?	-75%	4%	.	85%	.	.	.	.
SMILES	A549 tox	HepG2 tox-1	Nrf2 activator	Nrf2 inh	TGFb inhibitor	TGFb CAGA inh	HepG2 tox-2	CCL64 TGFb inh	COP TGFb inh
CC(=O)N1c2c(cc(Br)cc2S(=O)(=O)N2CCN(c3cc(C)ccc3C)CC2)CC1C (centres undefined)	9%	-16%	0%	-10%[9.27 µM]	?	.	.	.	.
CC1CCN(c2c(NCc3ccc(C(=O)N4CCN(C5CCCCC5)CC4)cc3)c(=O)c2=O)CC1	0%	-46%	0%	0%	?	.	.	.	.
NC(=O)c1cc(S(=O)(=O)NCCc2ccc(Cl)cc2)cs1	1%	-12%	0%	-1%	-11%	.	.	.	.
Cc1ccsc1CCN1C(=O)N(c2ccccc2)C(=O)C1CC(=O)Nc1ccc(Cl)cc1 (centres undefined)	-23%	-32%	4%	?	?	.	.	.	.
Cc1cc(/C=N/NC(N)=S)c(C)n1-c1ccc(Br)cc1	-2%	-20%	10%	-28%	13µM*	10µM*	?	?	34%
O=S(Cc1ccc(Br)cc1)Cc1nnc(SCc2c(F)cccc2Cl)n1-c1ccccc1 (centres undefined)	?	-13%	3%	?	?	12µM*	?	15µM*	40%
